Experimental data as given in PubChem BioAssay (NCI).
The panel holds about 83,000 compounds, 20% with a hit somewhere; the sample as a whole holds those more often.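 Note: values are percent growth. 100 is the growth of untreated cells, values between 100 and 0 indicate rising inhibition; between -100 and 0 indicates cell death.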 Unmarked numbers belong to inactive results. The source made the active and inactive calls. The calls were made as follows: active = growth percent below 10; inactive = the rest.

What follows are compounds tested on T-47D breast (assay: NCI-60 one-dose screen, 48 h (100 = growth as untreated, 0 = no growth, -100 = all killed)). Details: 10 µM unless noted.

Structure (SMILES)	growth
Cc1cc(Cl)ccc1Nc1nc(C(F)(F)F)ccc1C(=O)N/N=C/c1ccc([N+](=O)[O-])cc1	-1.52% (active)
CCOC(=O)c1cc(C(=O)c2cc(OC)c(OC)c(OC)c2)n2ccc(-c3ccncc3)cc12	84.1%
C[C@@H]1CCC[C@H]1CC(N)C(=O)O (stereo partly specified)	106%
Cc1ccc(Cc2cnc(NC(=O)c3cc(Br)cs3)s2)cc1	44.4%
O=C1C(Cl)=C(Oc2ccccc2)C(=O)c2ccccc21	-0.942% (active)
CC/C(=C(/c1ccc(Cl)cc1)c1ccc(OCCN2CCCC2)cc1)c1ccc(OC)cc1	43.7%
N=C(N)c1ccc(-c2ccc(-c3cc(Cl)cc(Cl)c3)o2)o1	-58.3% (active)
COc1cc(-n2cc(-c3cc(O)c(C/C=C(\C)CCC=C(C)C)c(O)c3)nn2)cc2c1O[C@]1(C)CC[C@@H](O)C(C)(C)[C@H]1C2	5.7% (active)
COc1cccc([C@H]2c3[nH]c4ccccc4c3C[C@H]3C(=O)N(CCCCCCC(=O)NO)CC(=O)N23)c1	31.5%
CC(O)c1cnc(/C=C2\SC(=S)N(Cc3ccccc3)C2=O)s1 (stereo unspecified)	41.7%
Cc1cc(Cl)ccc1NC(=O)c1cc2ccccc2cc1O	12.6%
CCn1cc(C(=O)N/N=C/c2cccs2)c(=O)c2cc(F)c(N3CCNC(C)C3)c(F)c21 (stereo unspecified)	77.8%
CC1=C(CCC(C)N(C)Cc2ccc(OCCCN3CCCC3)cc2)C(C)(C)CCC1 (stereo unspecified)	-43.1% (active)
COP(=O)(OC)C(C)(C)CC(=O)CC(C#N)(C#N)C(C#N)C#N	106%
CCCCC[C@@H]1Cc2cc(O)c(C(=O)O)c3c2[C@H](C[C@]2(OC[C@@H](CC(=O)[C@@](C)(CC)C(=O)OC)[C@@H]2C)O3)O1	98.5%
Nc1ncnc2c1N=C(c1ccc(Cl)cc1)CC(c1ccc3c(c1)OCO3)N2 (stereo unspecified)	93.8%
O=[N+]([O-])/C(=C/C=C/c1ccccc1)c1ccccc1	46.4%
Fc1ccc(-c2nn(-c3ccccc3)cc2-c2nc3ccccc3o2)cc1	44.6%
COc1cc(/C=C/C(=O)c2cccc(Nc3nc(Nc4ccccc4)nc(Nc4ccccc4)n3)c2)cc(OC)c1OC	42.2%
C#CCOc1cccc(Nc2ncnc3c(NC(=O)C=C)cccc23)c1	4.83% (active)
CNc1nc(S(=O)c2ccc(C#N)cc2)nc2ccccc12 (stereo unspecified)	62.4%
CC(=O)N(N=Nc1ccccc1)c1cccc2ccccc12	84.7%
O=C(/C=C/c1cn(-c2ccccc2)nc1-c1ccc([N+](=O)[O-])cc1)c1ccc(Cl)cc1	31.4%
COc1cc(-c2csc(NC(=O)c3cc(-n4cnc(C)c4)cc(C(F)(F)F)c3)n2)cc(OC)c1OC	23.5%
COc1ccc(-c2nc3c(c(-c4ccccc4)nn3-c3ccccc3)c(-c3ccc(N4CCOCC4)cc3)c2C#N)cc1	94.3%
CSc1nc2sc3c(c2c(=O)n1-c1ccc([N+](=O)[O-])cc1)CCCCC3	89%

Each compound was assayed on BT-549 breast in the same assay as above. Details: 10 µM unless noted.

Structure (SMILES)	growth
CS(=O)(=O)Nc1cc(-c2ccc3ncnc(Nc4c(Cl)ccc5c4OCO5)c3c2)cnc1Cl	-26% (active)
O=C(Nc1cc(Cl)ccc1O)c1ccc(Nc2ccnc(C(F)(F)F)c2)cc1	34.5%
Cc1cccc(N2CCN(CC(O)COc3ccc(Cl)cc3)CC2)c1 (stereo unspecified)	100%
OCCOCCN(Cc1ccccn1)Cc1cc(I)cc(I)c1O	81.6%
COc1ccc(C2c3sc4c(F)cccc4c3Oc3nc[nH]c(=O)c32)cc1 (stereo unspecified)	84.6%
N#Cc1cccc(F)c1	111%
C=C(C)[C@@H]1CC[C@]2(C(=O)NCC#CCN3CCN(C)CC3)CC[C@]3(C)[C@H](CC[C@@H]4[C@@](C)(CCC#N)[C@H](C(=C)C)CC[C@]43C)[C@@H]12	78.6%
O=C(O)c1[nH]c(=O)[nH]c(=O)c1[N+](=O)[O-]	107%
O=c1c2cc(-c3ccccc3)sc2nc2sc(-c3ccccc3)nn12	118%
CCOC(=O)c1c(C)nc2c(c1N)CC(=O)N2Cc1cc(F)cc(Cl)c1	96.3%
COc1ccc(C(=S)N2CCN(c3ccccc3Cl)CC2)cc1OC	90.6%
C#Cc1cccc(Nc2ncnc3ccc(-c4cnc(N)nc4)cc23)c1	28.9%
Cc1ccc(/C=C2\CN(C(=O)OC(C)(C)C)C/C(=C\c3ccc(C)cc3)C2=O)cc1	99.9%
COC(=O)/C(CCC=C(C)C)=C1\[C@@H](OC(C)=O)C[C@@]2(C)[C@H]1C[C@@H](O)[C@H]1[C@@]3(C)CC[C@H](NCCN)[C@@H](C)[C@@H]3CC[C@@]12C	84.8%
Cc1cc(Cl)ccc1Nc1nc(C(F)(F)F)ccc1C(=O)N/N=C/c1ccc([N+](=O)[O-])cc1	6.01% (active)
CCOC(=O)c1cc(C(=O)c2cc(OC)c(OC)c(OC)c2)n2ccc(-c3ccncc3)cc12	90.6%
C[C@@H]1CCC[C@H]1CC(N)C(=O)O (stereo partly specified)	106%
Cc1ccc(Cc2cnc(NC(=O)c3cc(Br)cs3)s2)cc1	37.1%
O=C1C(Cl)=C(Oc2ccccc2)C(=O)c2ccccc21	70.8%
CC/C(=C(/c1ccc(Cl)cc1)c1ccc(OCCN2CCCC2)cc1)c1ccc(OC)cc1	85.8%

Structure (SMILES)	growth
N=C(N)c1ccc(-c2ccc(-c3cc(Cl)cc(Cl)c3)o2)o1	88.8%
COc1cc(-n2cc(-c3cc(O)c(C/C=C(\C)CCC=C(C)C)c(O)c3)nn2)cc2c1O[C@]1(C)CC[C@@H](O)C(C)(C)[C@H]1C2	29%
COc1cccc([C@H]2c3[nH]c4ccccc4c3C[C@H]3C(=O)N(CCCCCCC(=O)NO)CC(=O)N23)c1	77.9%
CC(O)c1cnc(/C=C2\SC(=S)N(Cc3ccccc3)C2=O)s1 (stereo unspecified)	86.9%
Cc1cc(Cl)ccc1NC(=O)c1cc2ccccc2cc1O	26.6%
CCn1cc(C(=O)N/N=C/c2cccs2)c(=O)c2cc(F)c(N3CCNC(C)C3)c(F)c21 (stereo unspecified)	61.6%
CC1=C(CCC(C)N(C)Cc2ccc(OCCCN3CCCC3)cc2)C(C)(C)CCC1 (stereo unspecified)	55.6%
COP(=O)(OC)C(C)(C)CC(=O)CC(C#N)(C#N)C(C#N)C#N	96.2%
CCCCC[C@@H]1Cc2cc(O)c(C(=O)O)c3c2[C@H](C[C@]2(OC[C@@H](CC(=O)[C@@](C)(CC)C(=O)OC)[C@@H]2C)O3)O1	121%
Nc1ncnc2c1N=C(c1ccc(Cl)cc1)CC(c1ccc3c(c1)OCO3)N2 (stereo unspecified)	95.5%
O=[N+]([O-])/C(=C/C=C/c1ccccc1)c1ccccc1	103%
Fc1ccc(-c2nn(-c3ccccc3)cc2-c2nc3ccccc3o2)cc1	66.4%
COc1cc(/C=C/C(=O)c2cccc(Nc3nc(Nc4ccccc4)nc(Nc4ccccc4)n3)c2)cc(OC)c1OC	64.2%
C#CCOc1cccc(Nc2ncnc3c(NC(=O)C=C)cccc23)c1	8.49% (active)
CNc1nc(S(=O)c2ccc(C#N)cc2)nc2ccccc12 (stereo unspecified)	74.6%
CC(=O)N(N=Nc1ccccc1)c1cccc2ccccc12	69.5%
O=C(/C=C/c1cn(-c2ccccc2)nc1-c1ccc([N+](=O)[O-])cc1)c1ccc(Cl)cc1	62.7%
COc1cc(-c2csc(NC(=O)c3cc(-n4cnc(C)c4)cc(C(F)(F)F)c3)n2)cc(OC)c1OC	47.4%
COc1ccc(-c2nc3c(c(-c4ccccc4)nn3-c3ccccc3)c(-c3ccc(N4CCOCC4)cc3)c2C#N)cc1	95.3%
CSc1nc2sc3c(c2c(=O)n1-c1ccc([N+](=O)[O-])cc1)CCCCC3	102%
